From PubChem
ELG1 genotox – induces genotoxicity in HEK293T cells with luciferase-tagged ELG1; actives 1.3% (n = 330,000); AID 504466; HEK293T ELG1-luciferase reporter, luminescence, 16 h; Potency, µM (titrated, usually from 46 µM), actives largely listed as activators; further: nearly all actives have a fitted effect of over 60% in size
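Step 1: seed 2,000 HEK293T ELG1-luciferase cells per well. Step 2: add compound or DMSO, incubate 16 hr at 37 °C. Step 3: ONE-Glo, 30 min at room temperature, read luminescence.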
Rab9 prom act – activators of Rab9 promoter. Huh7 Rab9 promoter-luciferase reporter, luminescence, 24 h. Potency, µM (top dose mostly 9.22 µM), most hits filed as activators. actives 2.8% (n = 320,000); further: nearly all actives have a fitted effect of over 60% in size
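Rab9 promoter-driven luciferase in stably transfected Huh7 cells; 1500 cells/well rested 2 h, exposed to compound in DMSO for 24 h at 37 °C, 5% CO2. Luminescence read 10 min after adding luciferase reagent at ambient temperature.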
SMN2 splice up – SMN2 splice variant enhancement; AID 1458; HEK293 SMN2-luciferase splicing reporter, luminescence, 30-36 h; Potency, µM (doses to about 46.1 µM), hits mostly activators; actives 2.8% (n = 210,000); further: nearly all actives have a fitted effect of over 55% in size
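HEK293 cells carry an SMN2 […]–luciferase reporter in which exon 7 inclusion puts luciferase in frame. Cells were plated 10-12 h before compound addition, then incubated 30-36 h at 37C. ONE-Glo luminescence was read; sodium butyrate at 4.5 mM final served as control.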
ELG1 DNA repair – inhibitors of ELG1-dependent DNA repair in HEK293T cells | Potency, µM (titrated, usually from 46.1 µM), most hits filed as inhibitors | actives 2.3% (n = 330,000) | HEK293T ELG1-luciferase reporter, luminescence, 16 h; DNA damage induced by 5-fluorouridine; further: nearly all actives have a fitted effect of over 55% in size
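Step one: seed 2,000 cells per well. Step two: pin-transfer compound or DMSO alongside 5-fluorouridine. Step three: incubate 16 hr, 37 °C, 5% CO2. Step four: add ONE-Glo, wait 30 min, read luminescence.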
NPC1 prom act – activators of NPC1 promoter; Huh7 NPC1 promoter luciferase reporter, 24 h; Potency, µM (series often up to 9.22 µM), hits mostly activators; actives 2.4% (n = 320,000); further: nearly all actives have a fitted effect of over 60% in size
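Readout is luciferase luminescence, reflecting NPC1 promoter activation in stably transfected Huh7 cells after 24 h compound exposure at 37 °C in reduced-serum medium with 10% FBS.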
FLuc counter – inhibits or activates purified firefly luciferase, miR-21 counter-screen | P08659 | purified FLuc, Km substrates, luminescence inhibition | Potency, µM (doses to about 57.5 µM), usual class: inhibitors | actives 6.9% (n = 360,000) | AID 588342; further: nearly all actives have a fitted effect of over 55% in size
Target sequence (P08659 whole entry, looked up): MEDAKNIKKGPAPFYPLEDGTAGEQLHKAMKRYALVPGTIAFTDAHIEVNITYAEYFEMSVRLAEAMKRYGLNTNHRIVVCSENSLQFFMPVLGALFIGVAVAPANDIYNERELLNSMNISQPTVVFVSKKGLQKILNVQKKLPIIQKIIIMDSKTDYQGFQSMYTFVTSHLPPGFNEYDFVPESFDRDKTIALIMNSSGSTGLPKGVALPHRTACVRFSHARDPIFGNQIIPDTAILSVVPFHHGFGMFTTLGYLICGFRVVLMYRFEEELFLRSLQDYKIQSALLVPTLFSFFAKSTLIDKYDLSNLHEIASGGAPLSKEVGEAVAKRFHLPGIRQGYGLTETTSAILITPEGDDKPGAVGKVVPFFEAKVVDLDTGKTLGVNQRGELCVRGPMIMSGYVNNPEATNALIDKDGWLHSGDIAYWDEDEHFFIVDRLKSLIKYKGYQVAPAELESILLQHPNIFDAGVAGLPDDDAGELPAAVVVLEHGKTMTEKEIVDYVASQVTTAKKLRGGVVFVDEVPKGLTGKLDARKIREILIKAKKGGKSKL
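Purified P. pyralis luciferase (10nM final) with 10uM D-luciferin and 10uM ATP (Km levels) in 50mM Tris acetate pH 7.5, 10mM Mg acetate, 0.01% Tween-20, 0.05% BSA; qHTS 6-point titration, ~60 µM downward; luminescence read.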
Numbers stand for hits; – = inactive; ? = inconclusive; · = no result shown; [ ] = another dose, or the depositor's remark. Sampled rows, rich in hits. Any-hit rate of the full collection: about 9.2%. The call rests on the fitted dose curve; in most records, active means well fitted curve in the direction sought with a large enough effect; inconclusive means small, poorly fitted or top-dose-only effect, or another doubt; inactive means no such curve, though single readings can be large; an effect the other way counts as inactive or inconclusive.

SMILES	ELG1 genotox	Rab9 prom act	SMN2 splice up	ELG1 DNA repair	NPC1 prom act	FLuc counter
CC(=O)Nc1ccc2c(c1)ncn2-c1ccccc1	21µM	1.4µM	·	?	2.8µM	11µM
OC1CCN(c2c3c(nc4cc(-c5ccc(Cl)cc5)nn24)CCC3)CC1	–	–	–	18.4µM	–	?
O=C(C[C@H]1C/C=C/CC[C@H](Cc2ccc(F)cc2)C(=O)O[C@H](c2ccccc2)CNC1=O)NCCO	–	·	·	–	·	·
COc1cc(-c2nc(-c3cccnc3)no2)cc(OC)c1OC	–	–	–	23µM	–	–
CN1CCN(c2ccc(NC(=O)N3CCc4ccccc43)cc2)CC1	0.461µM	0.112µM	·	?	0.316µM	0.757µM
CN=C1S/C(=C\c2ccc(OCC(=O)OC)c(OC)c2)C(=O)N1C	–	–	·	–	–	16.9µM
COc1ccc(N2CCN(C(=O)CSc3nnnn3-c3ccc4c(c3)OCCO4)CC2)cc1	–	–	–	23.1µM	–	–
CCOc1ccc2nc(SCC(=O)Nc3ccc4c(c3)OCCO4)[nH]c2c1	–	–	–	–	–	17µM
CC1CCN(CCNC(=O)c2ccc(Cn3c(SCc4ccccc4)nc4cccnc43)cc2)CC1	·	·	–	·	·	12µM
CCCc1nn(C)c(C(=O)Nc2ccccc2)c1Cl	?	1.1µM	–	?	3.5µM	7.6µM
COc1ccccc1NS(=O)(=O)c1cccc(NC(=O)c2ccc3ccccc3n2)c1	–	–	–	18.4µM	–	?
CSC1=N/C(=C\c2ccc(F)cc2)C(=O)S1	–	–	–	–	–	–
O=C(Nc1cccc2cccnc12)c1ccc(Cl)cc1	–	–	·	?	–	30µM
Cc1cc(C)nc(NS(=O)(=O)c2ccc(NS(=O)(=O)c3ccsc3)cc2)n1	–	–	·	–	–	–
O=C(COc1ccccc1)Nc1ccc(Cl)cc1Cl	?	2.2µM	·	?	?	6µM
O=C(Nc1ccc(SC(F)F)cc1)c1cc(-c2cccs2)on1	·	·	·	·	·	–
Cc1ccc(OC(=O)c2cc(-c3ccc4c(c3)OCCO4)on2)c(C)c1	·	·	·	·	·	1.5µM
Cc1ccc(/C=C2/Sc3ccc(C(=O)N4CCN(c5ccccn5)CC4)cc3NC2=O)cc1	–	–	·	–	–	13µM
Oc1cccc(Nc2nc(NCC3CCCO3)c3ccccc3n2)c1 (stereo not given)	–	–	–	20.6µM	–	?
CCn1cnc2cc(NCc3nc4ccccc4n3Cc3ccccc3)ccc21	?	2.82µM	?	?	3.55µM	5.36µM
CCC(C)[C@H](NC(=O)N1CCn2c1nc1ccccc12)C(=O)NCc1ccccc1 (stereo not given in full)	–	–	·	–	–	–
O=C(Nc1ccc(-c2nc3cccnc3s2)cc1)c1ccco1	0.92µM	0.447µM	1.41µM	?	0.501µM	1.07µM
COCCn1c(C)cc(C(=O)COC(=O)C2CC(=O)N(CCc3ccc(OC)c(OC)c3)C2)c1C (stereo not given)	–	–	·	?	–	10.7µM
O=C1CCCN1CCCNc1ccc2nnc(CCC(=O)N3CCN(c4ccc(F)cc4)CC3)n2n1	–	–	·	–	–	–
CN=c1scc(-c2ccccc2F)n1/N=C(\C)c1cccnc1	?	1.8µM	11µM	?	1.4µM	7.6µM
SMILES	ELG1 genotox	Rab9 prom act	SMN2 splice up	ELG1 DNA repair	NPC1 prom act	FLuc counter
O=C(O)c1ccc(Nc2ncnc3scc(-c4ccccc4)c23)cc1	–	–	·	–	–	–
CC(C)(C)OC(=O)NCCCCCc1cn([C@@H](CO)C(=O)NCCCCCCCCCCC(=O)N2CCN(C(=O)OC(C)(C)C)CC2)nn1	–	–	·	3.2µM	–	?
Cc1nn(CCC(=O)NCc2cccc(Br)c2)c(=O)c2nn(-c3ccccc3)c(C)c12	·	·	·	·	·	–
Cc1cccc(N=Nc2c(N)n[nH]c2N)c1	–	–	·	?	–	?
CCc1ccc(NC(=O)COc2ccc3c(c2)OCO3)cc1	?	–	·	?	–	27µM
Cn1c(NCc2c[nH]c3ccccc23)nc2ccccc21	–	2µM	11µM	?	2.2µM	9.5µM
CC1Cc2ccccc2N1c1ncnc(N)c1[N+](=O)[O-] (stereo not given)	–	–	–	1.5µM	–	–
COc1ccc(-c2nc3scc(CCNS(=O)(=O)c4ccc5c(c4)OCCO5)n3n2)cc1OC	·	·	·	·	·	–
COc1ccccc1CC(=O)Nc1ccc2c(c1)CCC2	–	–	–	?	–	?
COc1ccc(OC)c(S(=O)(=O)NCc2ccccn2)c1	–	–	·	–	–	–
Cc1cc(C)nc(/N=C(\N)Nc2ccc(OCc3ccccc3)cc2)n1	–	–	·	–	–	–
CCOc1ccc(S(=O)(=O)N(CC(=O)N2CCC(C(N)=O)CC2)c2ccc(F)cc2)cc1	–	–	·	–	–	–
CCC(=O)N1CCN(c2ccc(NC(=O)c3cc4ccccc4o3)cc2)CC1	–	–	–	?	–	?
CCOC(=O)C1=C(COc2ccccc2)NC(=O)NC1c1ccc(Br)cc1 (stereo not given)	–	–	·	–	–	–
Cc1cccc(NC(=O)Nc2c(C)[nH]c(=O)[nH]c2=O)c1C	–	–	·	–	–	–
CCOc1ccccc1CNC(=O)c1ccc(N2Cc3ccccc3Oc3ncccc32)s1	·	·	·	·	·	–
CC(=O)c1ccc(NC(=O)c2onc(C)c2Cl)cc1	?	0.63µM	·	?	1.4µM	?
CC(=O)Nc1c(-c2ccc3ccccc3c2)nc2ccccn12	20.6µM	?	·	?	?	1.9µM
O=C(Nc1ccc(CN2CCOCC2)cc1)c1cc2ccccc2o1	–	0.63µM	5.6µM	?	1.6µM	3.8µM
O=C(/C=C/c1ccccc1Cl)NNC(=O)c1ccncc1	–	–	·	–	–	21.3µM
Cc1ccc(S(=O)(=O)Nc2cccc(-c3ccc(N4CCCCCC4)nn3)c2)cc1C	?	3.16µM	·	?	?	6.01µM
COc1cc(-c2cc(C(=O)NCc3ccc(S(N)(=O)=O)cc3)c3ccccc3n2)cc(OC)c1OC	–	–	·	13µM	–	–
CCOc1ccc(C(C(=O)NC(C)(C)C)N(CCOC)C(=O)CCC(=O)Nc2nccs2)cc1 (stereo not given)	–	–	·	–	–	–
CCCCOC(=O)Nc1nnc(CC)s1	15µM	?	–	?	–	?
COc1ccc(C(=O)c2ccccc2O)c(O)c1	–	–	–	–	–	–
COc1cccc(-c2nc(CS(=O)(=O)CC(=O)Nc3ccccc3C)c(C)o2)c1	–	–	·	–	–	–
Cc1ccc(NS(=O)(=O)c2cccc([N+](=O)[O-])c2)nc1	–	–	–	–	–	–
CSc1ccccc1NC(=O)CN(C)C(=O)COc1ncnc2ccccc12	–	·	·	–	·	·
Cc1nc(Cl)cc(N/N=C/c2ccc(O)cc2O)n1	–	–	·	?	–	13µM
